Test results reported in PubChem BioAssay AID778 (Sanford-Burnham Center for Chemical Genomics, 2007).
The whole screen tested about 96,000 compounds, of which about 20,000 (21%) were called active. A selection follows. A number with no mark means an inactive call.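 Rule for the calls: active = CYP2C19 inhibition above a set limit at 5 µM in the primary screen (cut at about 50% in these data); inactive = the rest.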

Target: Cytochrome P450 2C19 (Homo sapiens) (UniProt P33261)
Experiment: blockers of cytochrome P450 2C19 activity – biochemical, luminescence, ADME assay, primary screen (AID 778);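 note: plate controls were negative control wells for no effect and 2.5 mM tranylcypromine positive control for full effect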
Settings: CYP2C19 Supersomes, luciferin-H EGE luminescence, 30 min; at 5 µM; hits give high values

Cytochrome P450 2C19 (Homo sapiens), sequence (P33261 whole entry, looked up): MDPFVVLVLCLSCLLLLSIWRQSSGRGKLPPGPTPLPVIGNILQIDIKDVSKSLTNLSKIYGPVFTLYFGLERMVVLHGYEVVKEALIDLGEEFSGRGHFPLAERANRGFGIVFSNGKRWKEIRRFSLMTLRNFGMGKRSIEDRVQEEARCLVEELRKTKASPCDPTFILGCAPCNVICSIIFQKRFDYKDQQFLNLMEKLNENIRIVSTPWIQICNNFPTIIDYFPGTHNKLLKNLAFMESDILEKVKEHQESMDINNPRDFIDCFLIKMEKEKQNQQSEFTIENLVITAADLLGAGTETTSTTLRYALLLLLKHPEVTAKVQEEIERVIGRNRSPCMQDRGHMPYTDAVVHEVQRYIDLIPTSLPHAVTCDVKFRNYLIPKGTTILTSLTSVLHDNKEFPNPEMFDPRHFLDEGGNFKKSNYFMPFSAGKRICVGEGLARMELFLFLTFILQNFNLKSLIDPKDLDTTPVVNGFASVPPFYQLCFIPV

Structure (SMILES) | inhibition
O=C(NNC(=O)c1cccnc1)Nc1ccccc1 | -10.3%
O=C(CCS(=O)(=O)c1ccccc1)Nc1nc2c(s1)CCCC2 | 73.9% (active)
Cc1ccc(-n2c(=O)c(C#N)cc3c(=O)n4ccccc4nc32)cc1C | 6.5%
CCc1c(-c2ccccc2)nc(N)c(C#N)c1-c1cccs1 | 2.8%
Cn1c(=O)n(C)c2cc(/C=N/NC(=O)c3cccc(Br)c3)ccc21 | 6.4%
NC(=O)C1(N2CCCCC2)CCN(C(=S)Nc2ccc(Cl)cc2)CC1 | 70.7% (active)
O=C(CSCc1ccc([N+](=O)[O-])cc1)Nc1cccc(C(=O)Nc2ccccc2C(=O)O)c1 | 14.5%
CC(C)CCNC(=O)C1CCCN(S(=O)(=O)c2ccc(F)cc2)C1 (stereo not given) | 7.6%
O=C(c1ccccc1-c1ccccc1)N1CCOCC1 | 10.3%
Cc1noc(C)c1S(=O)(=O)N(CC(=O)NCc1ccc(Cl)cc1)c1ccc2c(c1)OCO2 | 72.8% (active)
c1ccc(-c2nnc(SCc3nc4ccccc4[nH]3)o2)cc1 | 95.2% (active)
Cc1ccsc1C(=O)OCC(=O)c1cc(C)n(CC2CCCO2)c1C (stereo not given) | 54.4% (active)
Cc1ccc2c(CSc3nncs3)cc(=O)oc2c1 | 86.8% (active)
C/C(CC(O)(/C=N/O)c1ccccc1)=N\O (stereo not given) | -13%
O=C(Nc1ccccc1)O/N=C1\CCCCC1c1ccc([N+](=O)[O-])cc1[N+](=O)[O-] (stereo not given) | 36.8%
CC(C)(C)NC(=O)C(c1ccco1)N(Cc1ccc2c(c1)OCO2)C(=O)Cn1nnc2ccccc21 (stereo not given) | 48.8%
CCOC(=O)CSc1nnc(CNC(=O)c2cccs2)n1-c1cc(OC)ccc1OC | 58.2% (active)
CC(c1ccccn1)N(CCN(C)C)C(=S)Nc1ccccc1F (stereo not given) | 13.7%
C=CCn1c(SCCOc2ccc(OC)cc2)nnc1C(NC(=O)c1ccc(OC)cc1)C(C)C (stereo not given) | 35.4%
COc1cccc(N2C(=O)C3CCCN3C2c2ccc(F)cc2)c1 (stereo not given) | -0.1%
N#Cc1ccsc1NC(=O)CN1CCCCC1 | -6.2%
CCC(=O)N1CCc2cc(S(=O)(=O)NC(C(=O)N3CCc4ccccc4C3)C(C)C)ccc21 (stereo not given) | 4.8%
CCOC(=O)c1c(-c2ccccc2)csc1NC(=S)NC(=O)c1ccccc1 | -8.6%
CCOC(=O)c1cc(C)sc1NC(=O)C1CCC1 | 54.6% (active)
Cc1ccc(CN2C(=O)CCC2C(=O)NCCCN2CCCCC2C)cc1 (stereo not given) | 8.1%

Structure (SMILES) | inhibition
CC(NC(=O)c1ccco1)C(=O)Nc1nc(-c2ccccn2)cs1 (stereo not given) | 6%
CCOC(=O)C1=C(CN2CCc3ccccc32)NC(=O)NC1c1cccc([N+](=O)[O-])c1 (stereo not given) | 63.5% (active)
O=C(CSc1nnc(-c2c[nH]c3ccccc23)o1)c1ccccc1 | 16.6%
Cc1noc(C)c1C(=O)N(CC(=O)NC1CCCC1)Cc1ccccc1F | -7.6%
CCSc1nnc(-c2cc3c(s2)-c2ccccc2CC3)o1 | -5.2%
COc1ccc([N+](=O)[O-])cc1C1NN=C(c2cccc3ccccc23)S1 (stereo not given) | 32.4%
CCCCOc1ccc(C(=O)NCc2ccncc2)cc1 | 76.1% (active)
Cc1nc(SC(C)C)[nH]c(=O)c1Cc1ccccc1 | 38.8%
COc1ccc(OC)c(C(=O)c2coc3ccc(OC)cc23)c1 | 89.7% (active)
CC1CCCCC1NC(=O)CSc1nnc(N)s1 (stereo not given) | 4%
CC(C)C(=O)Nc1ccc2c(c1)oc1ccccc12 | 13.2%
Cc1ccc(NC2=NC(c3ccccc3)n3c(nc(C)cc3=O)N2)cc1 (stereo not given) | 42.1%
O=C(Nc1cccc2cccnc12)c1cccc(N2C(=O)CCC2=O)c1 | 22.2%
CCOC(=O)c1sc(NC(=O)C(CC)Sc2nccn2C)nc1C (stereo not given) | 28%
N#CCCN1CCN(S(=O)(=O)c2ccc(S(=O)(=O)N3CCCC3)cc2)CC1 | -7.1%
Cc1cccc(NC(=O)Nc2cccc(Oc3c(F)c(F)c(F)c(F)c3F)c2)c1 | 0.7%
Cc1ccc(C(=O)Nc2nnc(-c3cccs3)s2)cc1C | -8.8%
CCCOc1ccccc1-c1nc(SCCC(=O)O)n[nH]1 | -4.6%
CCOc1ccc(NC(=O)N(CC(C)C)CC(C)C)cc1 | 11.8%
CCCC(NS(=O)(=O)c1ccc(OC)cc1)C(=O)O (stereo not given) | -12.7%
COC(=O)Nc1ncc(CN2C(=O)c3ccccc3C2=O)s1 | 8.1%
Cc1ccccc1Nc1nnc(C)c(=O)[nH]1 | 0.4%
COc1ccccc1NC1=NC2(CCCC2)N=C(N)N1 | -6%
COc1cc(C(=O)NC(=S)NCc2ccco2)cc(OC)c1OC | 28.5%
CC(C)CCn1c(CN(C)Cc2ccccc2)nc2c1c(=O)n(C)c(=O)n2C | 42.8%

Structure (SMILES) | inhibition
Cc1cc(=O)n2c3c(cccc13)CCC2 | 18.8%
COc1cccc2c1OCC1COc3c(c(=O)n(C)c(=O)n3C)C21 (stereo not given) | -1%
O=C1CCCC2=C1C(c1cccs1)n1nc(SCc3ccccc3)nc1N2 (stereo not given) | -10.3%
O=C(/C=C/c1ccc(Cl)cc1Cl)c1cccnc1 | 62.6% (active)
c1ccc2[nH]c(NCCN3CCOCC3)nc2c1 | 7.5%
CCc1ccccc1NC(=O)CSc1nnc([C@@H](NC(=O)OC(C)(C)C)C(C)CC)o1 (stereo not given in full) | 59.4% (active)
COc1ccc(NC(=O)CSc2nnc(-c3cccs3)n2Cc2ccco2)cc1OC | 35.6%
Cc1csc(=NC(=O)c2ccccc2)n1CCO | 49.7%
O=C(Nc1ccc(Sc2ccc(Br)cc2)cc1)c1ccco1 | 6.9%
CCN(CC)S(=O)(=O)c1ccc2[nH]cc(C(=O)NCCc3ccccc3)c(=O)c2c1 | 4.6%
N#CC1=C(SCc2ccccc2)NC(=O)C(C#N)C12CCCC2 (stereo not given) | 63.9% (active)
CCOc1ccc(C2C(C(=O)O)c3ccccc3C(=O)N2CCN2CCOCC2)cc1 (stereo not given) | -12.7%
C=CCNc1nc(N)c(C(=C(C#N)C#N)c2ccccc2)s1 | 21.5%
O=C(c1cn(-c2ccccc2)nc1-c1cccnc1)N1CCCCC1 | 40.6%
COc1ccccc1NS(=O)(=O)N(C)C | 4.9%
CC(=O)CCS(=O)(=O)c1ccc(C)c(C)c1 | 35.1%
CCc1c(C)nc2cc(C)[nH]n2c1=O | -0.7%
O=C(CN1CCOCC1)Nc1cc(Cl)ccc1Cl | 48.8%
Cn1c(=O)c2c(nc(OCc3cccnc3)n2Cc2ccccc2)n(C)c1=O | 16.8%
Cn1c(=O)oc2cc(S(=O)(=O)N3CCC(C(=O)Nc4ccc(OC(F)(F)F)cc4)CC3)ccc21 | 30.4%
CCN1CCN(Cc2nc3c(c(=O)n(C)c(=O)n3C)n2CC(=O)c2ccccc2)CC1 | 4.3%
O=C(Cc1c(F)cccc1Cl)N1CCN(C(=O)c2ccco2)CC1 | 11.2%
O=C1Nc2cc(Cl)c(Cl)cc2N(O)N1c1cc(Cl)cc(Cl)c1 | -1.7%
O=C(CCS(=O)(=O)Cc1ccccc1F)NCCCN1CCCCC1 | 22.6%
CCCCN(CC)CCNC(=O)c1[nH]c(C)c(C(C)=O)c1C | -8%

Structure (SMILES) | inhibition
COc1ccccc1Cn1c(=S)[nH]c2cc(C(=O)N3CCN(C)CC3)ccc2c1=O | -10.4%
CCC1SC2=NCCN2C1(O)c1ccc(Cl)cc1 (stereo not given) | 94.6% (active)
CCCn1c(=O)c(-c2ccccc2)c(O)c2ccccc21 | -13.5%
CCc1nnc(NC(=O)c2cccs2)s1 | 14.6%
CC(=O)NNc1cc(=O)c2c(=O)n(C)c(=O)n(C)c2[nH]1 | -1.8%
Nc1ccc(Oc2ccc(Cl)cc2)cc1 | 85.1% (active)
Cn1nnnc1SCC(=O)N1CCN(Cc2ccccc2)CC1 | 38.9%
CC(=O)Oc1ccc(C(C)=O)c2c1OCCO2 | 12.1%
COC(=O)c1[nH]c2ccccc2c1NC(=O)CN1CCCc2ccccc21 | 26%
CCCNS(=O)(=O)c1ccc(CCC(=O)NCc2cccnc2)cc1 | 22.4%
CCOC(=O)C1CCN(c2ncnc3c2oc2ccc(Br)cc23)CC1 | 43.1%
Cn1c(=O)c2c(SCC(=O)N3CCOCC3)nc(C3CC3)nc2n(C)c1=O | 8.8%
CSc1nnc2c(n1)OC(c1ccsc1)N(C(C)=O)c1ccccc1-2 (stereo not given) | 5.9%
Cc1nc(NC2=NC(C(=O)Nc3ccc(Cl)cc3)CC(=O)N2)nc2ccccc12 (stereo not given) | 2.5%
Oc1c(C=Nc2cccc3nsnc23)ccc2ccccc12 | 45.4%
CCC(=O)N(C)C(c1ccccc1Cl)c1nnnn1-c1c(C)cccc1C (stereo not given) | 11.1%
COc1ccc(-n2c(SCC(=O)Nc3sc4c(c3C#N)CCCC4)nnc2-c2ccc(O)cc2)cc1 | 26.8%
CCOc1ccc(N(CC(=O)OC)S(=O)(=O)c2c(C)noc2C)cc1 | 50.6% (active)
Cc1nn(Cc2ccccc2Cl)c(C)c1NC(=O)Cn1nc([N+](=O)[O-])c(Cl)c1C | 0.1%
CC1CCCN(C(=O)Cn2c(=O)oc3ccccc32)C1 (stereo not given) | 26.2%
Cn1c(=O)n(C)c2cc(S(=O)(=O)N3CCCc4ccccc43)ccc21 | 98.7% (active)
O=S(=O)(Nc1nccs1)c1ccc2c(c1)OCCO2 | 56.7% (active)
CCOc1ccc(OCC)c(NC(=O)C(NS(=O)(=O)c2ccc3c(c2)oc(=O)n3C)C(C)C)c1 (stereo not given) | 20.9%
O=S(=O)(c1cccs1)N1CCN(Cc2ccccc2)CC1 | 98.1% (active)
Cc1onc(-c2ccccc2)c1C(=O)Nc1ccccc1C#N | 86.7% (active)
